Only some compounds are listed: those with a hit (about 3.5% of all), similar ones and a draw of the others.
BoNT A protease: BoNT/A light chain protease inhibitors, primary screen, biochemical, flow cytometry, MLPCN library; actives 0.17% (n = 360,000); AID 588499, 2011; Botulinum neurotoxin type A light chain protease (Clostridium botulinum A str. ATCC 3502); multiplex microsphere protease substrate cleavage; inhibition, % at 10 µM; note: plate controls were buffer without enzyme for full effect and enzyme alone for no effect
Autofluor counter: flagged as autofluorescent in microsphere protease counterscreen; compound autofluorescence counterscreen, microsphere flow cytometry; hits give high values; AID 624483; fluorescence intensity (no concentration beside the values); actives 3.1% (n = 360,000); in the data active = fluorescence intensity above about 16000; inconclusive = no clear call, values can overlap the other calls
BoNT F protease: BoNT/F light chain protease inhibitors, primary screen, biochemical, flow cytometry, MLPCN library | Multiplex microsphere protease cleavage assay | inhibition, % at 10 µM | actives 0.22% (n = 360,000); in the data active = inhibition above about 35%, passing the limit was not always enough; inconclusive = no clear call, values can overlap the other calls; note: plate controls were buffer without enzyme for full effect and enzyme alone for no effect
Anthrax LF inh2: Bacillus anthracis LF protease inhibitors, primary screen, biochemical, multiplex microsphere, MLPCN library | actives 0.12% (n = 360,000) | inhibition, % at 10 µM | multiplex microsphere protease cleavage assay | AID 588501, 2011 | Lethal factor (Bacillus anthracis), P15917; note: plate controls were buffer without enzyme for full effect and enzyme alone for no effect
The depositor's hits bear a star. Cut-off read from the data, not from the text of the source, unless noted: active = inhibition above about 30%; inconclusive = no clear call, values can overlap the other calls; inactive = below that.

Results for C/C(=C1/SC(=S)N(CCC(=O)O)C1=O)c1ccc(O)cc1 ?
BoNT A protease: 0; Autofluor counter: 2529; BoNT F protease: -3; Anthrax LF inh2: 2

Results for C=CC(=O)NC(NC(=O)C=C)c1ccc(Br)cc1 ?
BoNT A protease: inconclusive; Autofluor counter: 21256*; BoNT F protease: -4; Anthrax LF inh2: 0

Results for COc1nc(N)c(S(=O)(=O)c2ccc(C)cc2)cc1C#N ?
BoNT A protease: 1; Autofluor counter: 19122*; BoNT F protease: 0; Anthrax LF inh2: -1

What do the screens show for `Cc1ccc(S(=O)(=O)N2CCCC(C(=O)NCCc3ccccc3)C2)cc1` (stereo not drawn)?
BoNT A protease: 0; Autofluor counter: 3054; BoNT F protease: -5; Anthrax LF inh2: -7

How did O=c1[nH]c2cccnc2n1Cc1ccco1 do in these assays?
BoNT A protease: inconclusive; Autofluor counter: 21423*; BoNT F protease: -4; Anthrax LF inh2: 0

How did CC(C)c1ccc(CN(C(=O)c2cc3ccccc3oc2=O)C2CCS(=O)(=O)C2)cc1 (stereo not drawn) do in these assays?
BoNT A protease: inconclusive; Autofluor counter: 21498*; BoNT F protease: 5; Anthrax LF inh2: -12

What do the screens show for `CCOC(=O)N1CCN(C(=S)NCCOC)CC1`?
BoNT A protease: 4; Autofluor counter: 18608*; BoNT F protease: 6; Anthrax LF inh2: -3

What do the screens show for `NS(=O)(=O)c1ccc(CNC(=O)c2ccccc2SCC(=O)N2CCCC2)cc1`?
BoNT A protease: 0; Autofluor counter: inconclusive; BoNT F protease: -4; Anthrax LF inh2: inconclusive

How did O=C(N/N=C1/CC2C=CCC12)c1ccco1 (stereo not drawn) do in these assays?
BoNT A protease: 1; Autofluor counter: 8820; BoNT F protease: 4; Anthrax LF inh2: 0

How did Cc1ccc(C(=O)O/N=C2\CC3CCC2(C)C3(C)C)cc1 (stereo not drawn) do in these assays?
BoNT A protease: inconclusive; Autofluor counter: 21254*; BoNT F protease: 1; Anthrax LF inh2: -3

What do the screens show for `Cn1c(SCC(=O)NC2CCCCCC2)nnc1-c1cccs1`?
BoNT A protease: -1; Autofluor counter: 2991; BoNT F protease: 10; Anthrax LF inh2: 0

What do the screens show for `COc1cccc(N/C=C/C(=O)c2ccc(Br)cc2)c1`?
BoNT A protease: 1; Autofluor counter: 2559; BoNT F protease: 5; Anthrax LF inh2: -1

How did CC1CCCN(S(=O)(=O)c2ccc(NC(=O)C3CCN(C(=O)C(C)(C)C)CC3)cc2)C1 (stereo not drawn) do in these assays?
BoNT A protease: 0; Autofluor counter: 4016; BoNT F protease: -5; Anthrax LF inh2: 0

How did COc1cccc(-c2nc(CS(=O)(=O)CC(=O)Nc3ccccc3Br)c(C)o2)c1 do in these assays?
BoNT A protease: 0; Autofluor counter: 5055; BoNT F protease: 1; Anthrax LF inh2: 0

What do the screens show for `Cc1c(Cl)cccc1NC(=O)CN1CCC(C(O)(c2ccccc2)c2ccccc2)CC1`?
BoNT A protease: -4; Autofluor counter: 21085*; BoNT F protease: -7; Anthrax LF inh2: 1

How did C=CCOC(=O)CCCCCCCC do in these assays?
BoNT A protease: 0; Autofluor counter: 5191; BoNT F protease: -2; Anthrax LF inh2: -9

How did CC1=C(C(=O)OCc2ccccc2)C(c2ccc(C#N)cc2)NC(=O)N1CCCC(=O)O (stereo not drawn) do in these assays?
BoNT A protease: -1; Autofluor counter: 4034; BoNT F protease: -4; Anthrax LF inh2: 2

Results for O=C(/C=C/c1ccccc1)NNC(=O)C1CC1 ?
BoNT A protease: 4; Autofluor counter: 21872*; BoNT F protease: 4; Anthrax LF inh2: -4

Results for COc1ccc(NC(C)=O)cc1NC(=O)CSc1nnc(-c2ccncc2)n1C ?
BoNT A protease: inconclusive; Autofluor counter: 21036*; BoNT F protease: 1; Anthrax LF inh2: -5

Results for O=C(CN1C(=O)COc2ccc(Cl)cc21)NCC1CCCO1 (stereo not drawn) ?
BoNT A protease: 1; Autofluor counter: 5871; BoNT F protease: -1; Anthrax LF inh2: 2

What do the screens show for `O=C(O)c1cccc([N+](=O)[O-])c1C(=O)Nc1ccc2ccccc2c1`?
BoNT A protease: -2; Autofluor counter: 4176; BoNT F protease: -1; Anthrax LF inh2: 11

What do the screens show for `CN1CCCC1CCNC1C2CC3CC(C2)CC1C3` (stereo not drawn)?
BoNT A protease: 0; Autofluor counter: 16148*; BoNT F protease: -3; Anthrax LF inh2: -4

What do the screens show for `COc1ccc(-c2cc(C(=O)NCc3ccccc3)no2)cc1OC`?
BoNT A protease: 3; Autofluor counter: 21267*; BoNT F protease: 3; Anthrax LF inh2: 4

Source: PubChem
